According to PubChem BioAssay (Tox21):
Records with an inconclusive call do not appear. Calls of active or inactive are those of the source. Unless noted, the call rests on the fitted dose curve; in most records, active means well fitted curve in the direction sought with a large enough effect in the repeat runs; inconclusive means weak or mixed curves; inactive means flat fitted curve, though single readings scatter.

Assays:
[1] = qHTS assay to test for compound auto fluorescence at 535 nm (green) in HEK293 cells (AID 720680)
[2] = qHTS assay to test for compound auto fluorescence at 460 nm (blue) in HEK293 cell free culture (AID 720681)
Procedure, shortened: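 Test compounds were pinned into cell-free culture medium (DMEM with 10% FBS) and fluorescence was read directly at Ex/Em 405/460 nm. Signals were expressed as fluorescence equivalents of triamterene, with DMSO vehicle as control.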

[3] = qHTS assay to test for compound auto fluorescence at 535 nm (green) in HEK293 cell free culture (AID 720682)
Procedure, shortened: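 Intrinsic compound fluorescence is measured in culture medium containing 10% FBS, with excitation at 485 nm and detection at 535 nm, referenced to fluorescein.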

[4] = qHTS assay to test for compound auto fluorescence at 590 nm (red) in HEK293 cell free culture (AID 720683)
Procedure, shortened: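 Tox21 10K library compounds were pinned into cell-free DMEM with 10% FBS and fluorescence was read at excitation 540 nm. Activity is expressed as Rose Bengal sodium equivalency.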

[5] = qHTS assay to test for compound auto fluorescence at 590 nm (red) in HepG2 cell free culture (AID 720684)
Procedure, shortened: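 Readout: intrinsic compound fluorescence at 590 nm emission after 540 nm excitation, scaled to Rose Bengal sodium. Matrix was cell-free MEM with 10% FBS; DMSO vehicle wells served as control.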

[6] = qHTS assay to test for compound auto fluorescence at 460 nm (blue) in HepG2 cells (AID 720687)
Procedure, shortened: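 Cells (2,000/well in MEM with 10% FBS) attached overnight at 37 C, then were exposed to compound or DMSO for 1 hr at 37 C, 5% CO2. Fluorescence read at Ex/Em 405/460 nm, expressed as triamterene-equivalent signal.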

[7] = molecular target: Glucocorticoid receptor (Homo sapiens) (UniProt P04150); assay: qHTS assay to identify small molecule agonists of the glucocorticoid receptor (GR) signaling pathway (AID 720691; active means well fitted activation curve with a large enough effect in the signal ratio in the repeat runs, not every such curve was filed as active; the % refers to the signal ratio; further: potency means the concentration at half of the fitted maximal effect)
Glucocorticoid receptor (Homo sapiens), sequence (P04150 whole entry, looked up): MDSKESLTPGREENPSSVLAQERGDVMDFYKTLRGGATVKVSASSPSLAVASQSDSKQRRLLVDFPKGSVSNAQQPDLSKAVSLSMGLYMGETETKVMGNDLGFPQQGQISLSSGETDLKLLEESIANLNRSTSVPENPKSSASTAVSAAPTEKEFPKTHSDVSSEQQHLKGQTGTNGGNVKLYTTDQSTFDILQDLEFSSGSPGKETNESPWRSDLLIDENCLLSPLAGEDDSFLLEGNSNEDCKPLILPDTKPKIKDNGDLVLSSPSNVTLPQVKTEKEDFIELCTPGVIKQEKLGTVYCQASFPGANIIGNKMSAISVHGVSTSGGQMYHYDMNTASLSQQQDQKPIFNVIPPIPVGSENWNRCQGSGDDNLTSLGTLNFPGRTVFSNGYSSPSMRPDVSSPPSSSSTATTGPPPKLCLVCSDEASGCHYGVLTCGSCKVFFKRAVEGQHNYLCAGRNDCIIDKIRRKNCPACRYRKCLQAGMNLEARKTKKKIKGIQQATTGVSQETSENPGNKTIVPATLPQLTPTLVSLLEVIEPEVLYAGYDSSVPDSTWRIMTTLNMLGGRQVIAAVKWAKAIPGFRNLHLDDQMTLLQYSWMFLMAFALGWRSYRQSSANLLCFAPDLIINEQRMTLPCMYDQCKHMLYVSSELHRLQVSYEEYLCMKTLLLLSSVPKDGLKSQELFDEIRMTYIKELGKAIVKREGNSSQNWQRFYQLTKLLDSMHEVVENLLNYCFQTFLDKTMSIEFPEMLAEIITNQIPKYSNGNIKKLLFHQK
Procedure, shortened: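 Measures GR pathway activation through a GRE-beta-lactamase reporter stably integrated in HeLa cells, with 18 h compound treatment at 37 C and fluorescence detection using a FRET substrate.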

[8] = molecular target: Glucocorticoid receptor (Homo sapiens) (UniProt P04150); assay: qHTS assay to identify small molecule antagonists of the glucocorticoid receptor (GR) signaling pathway (AID 720692; active means well fitted inhibition curve with a large enough effect in the signal ratio in the repeat runs, not every such curve was filed as active; the % refers to the signal ratio; further: potency means the concentration at half of the fitted maximal effect)
Procedure, shortened: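 Tox21 10K library screened in concentration-response for blockade of dexamethasone (5 nM final)-induced GRE-bla reporter activity in HeLa cells; 18 h treatment, fluorescence read.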

[9] = qHTS assay to test for compound auto fluorescence at 535 nm (green) in HepG2 cell free culture (AID 720686)
[10] = qHTS assay to test for compound auto fluorescence at 460 nm (blue) in HepG2 cell free culture (AID 720685)
Procedure, shortened: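 Cell-free plates of MEM plus 10% FBS received 23 nL compound or DMSO vehicle; blue-channel (405/460 nm) intensity scored against triamterene as reference fluorophore.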
On the % scale 0 is the no-effect control and ±100 the full control effect.

c1ccc(CNc2ncnc3c2ncn3C2CCCCO2)cc1 (stereo unspecified)
inactive: outcome [1] | Potency [2] | outcome [3] | outcome [4] | outcome [5] | Potency [6] | Potency [7] | Potency [8]

Cc1cn([C@H]2C[C@H](F)[C@@H](CO)O2)c(=O)[nH]c1=O
inactive: outcome [1] | Potency [2] | outcome [3] | outcome [4] | outcome [5] | outcome [9] | Potency [6] | Potency [7] | Potency [8]

CCCCCCCCCCCCCCCCCC(=O)OCC(CC)CCCC (stereo unspecified)
inactive: outcome [1] | Potency [2] | outcome [3] | outcome [5] | Potency [10] | outcome [9] | Potency [6]

CC(=O)c1ccc[nH]1
inactive: outcome [1] | Potency [2] | outcome [3] | outcome [5] | Potency [10] | outcome [9] | Potency [6] | Potency [7] | Potency [8]

O=C1OC[C@H](Cc2cccc(O)c2)[C@H]1Cc1cccc(O)c1
inactive: outcome [1] | Potency [2] | outcome [3] | outcome [5] | Potency [10] | outcome [9] | Potency [7] | Potency [8]

Nc1ccc(NC(=O)c2ccc(N)cc2)cc1
inactive: outcome [1] | Potency [2] | outcome [3] | outcome [5] | Potency [6]

O=C(CCS)OCC(COC(=O)CCS)(COC(=O)CCS)COC(=O)CCS
inactive: outcome [1] | Potency [2] | outcome [3] | outcome [4] | outcome [5] | Potency [6] | Potency [7] | Potency [8]

CC[C@H]1OC(=O)[C@H](C)[C@@H](O[C@H]2C[C@@](C)(OC)[C@@H](O)[C@H](C)O2)[C@H](C)[C@@H](O[C@@H]2O[C@H](C)C[C@H](N(C)C)[C@H]2O)[C@](C)(O)C[C@@H](C)CN(C)[C@H](C)[C@@H](O)[C@]1(C)O
inactive: outcome [1] | Potency [2] | outcome [3] | outcome [5] | outcome [9] | Potency [6]

CNC1CCCN(c2c(F)cc3c(=O)c(C(=O)O)cn(C4CC4)c3c2OC)C1 (stereo unspecified)
inactive: outcome [1] | Potency [2] | outcome [3] | outcome [5] | Potency [10] | outcome [9] | Potency [6]

COc1ccc2nc(S(=O)Cc3ncc(C)c(OC)c3C)[nH]c2c1 (stereo unspecified)
inactive: outcome [1] | Potency [2] | outcome [3] | outcome [5] | Potency [10] | outcome [9]

CCN(CC)C(=O)N1CCN(C)CC1
inactive: fluorescence, % of fluorescein [1] -0.0466% [at 18.6 µM] | fluorescence, % of fluorescent control [2] 0.0671% [at 18.6 µM] | activity change [3] -0.0353% [at 18.6 µM] | fluorescence, % of Rose Bengal [5] 0.0189% [at 18.6 µM] | fluorescence, % of fluorescent control [10] -0.0488% [at 18.6 µM] | fluorescence, % of fluorescein control [9] -0.0623% [at 18.6 µM] | fluorescence, % of fluorescent control [6] 0.0195% [at 18.6 µM]
active: Potency [7] 10.2 µM

C=CC(=O)O
inactive: outcome [1] | Potency [2] | outcome [3] | outcome [5] | Potency [10] | outcome [9] | Potency [6] | Potency [7] | Potency [8]

COC1CCC=CO1 (stereo unspecified)
inactive: outcome [1] | Potency [2] | outcome [3] | outcome [5] | outcome [9] | Potency [6]

CCc1ccc(C)cc1
inactive: outcome [1] | Potency [2] | outcome [3] | outcome [4] | outcome [5] | outcome [9] | Potency [6] | Potency [7] | Potency [8]

CC1=CC[C@@H]2C[C@H]1C2(C)C
inactive: fluorescence, % of fluorescein [1] -0.149% [at 18.6 µM] | fluorescence, % of fluorescent control [2] 0.0118% [at 18.6 µM] | activity change [3] -0.0302% [at 18.6 µM] | fluorescence, % of Rose Bengal [5] 0.0249% [at 18.6 µM] | fluorescence, % of fluorescent control [10] 0.0508% [at 18.6 µM] | fluorescence, % of fluorescein control [9] 0.0311% [at 18.6 µM]

C=CC(=O)NC(C)C
inactive: outcome [1] | Potency [2] | outcome [3] | outcome [5] | Potency [10] | outcome [9] | Potency [6] | Potency [7] | Potency [8]

Nc1cccc2c(N)cccc12
inactive: outcome [1] | Potency [2] | outcome [3] | outcome [5] | Potency [10] | outcome [9] | Potency [6] | Potency [7]

CCCCCCOC(=O)CCCCC
inactive: outcome [1] | Potency [2] | outcome [3] | outcome [5] | Potency [10] | outcome [9] | Potency [6] | Potency [7] | Potency [8]

O=C(O)CCS
inactive: outcome [1] | Potency [2] | outcome [3] | outcome [5] | Potency [10] | outcome [9] | Potency [6]

C1=CCC2CC=CC2C1 (stereo unspecified)
inactive: outcome [1] | Potency [2] | outcome [3] | outcome [4] | outcome [5] | Potency [6] | Potency [7] | Potency [8]

Cc1ccc(Nc2c(F)cccc2Cl)c(CC(=O)O)c1
inactive: outcome [1] | Potency [2] | outcome [3] | outcome [5] | Potency [10] | Potency [6] | Potency [7] | Potency [8]

CC(C)OC(=O)c1ccccc1C(=O)OC(C)C
inactive: outcome [1] | Potency [2] | outcome [3] | outcome [5] | Potency [10] | outcome [9] | Potency [6] | Potency [7] | Potency [8]

Oc1ccc2c(c1)Cc1ccccc1-2
inactive: outcome [1] | Potency [2] | outcome [3] | outcome [5] | Potency [10] | outcome [9] | Potency [6]
active: Potency [8] 19.5 µM

CC1CCCO1 (stereo unspecified)
inactive: outcome [1] | Potency [2] | outcome [3] | outcome [5] | Potency [10] | outcome [9] | Potency [6]

O=P(O)(O)Oc1ccccc1
inactive: outcome [1] | Potency [2] | outcome [3] | outcome [4] | outcome [5] | Potency [6] | Potency [7] | Potency [8]

O=S(=O)(O)CO
inactive: outcome [1] | Potency [2] | outcome [3] | outcome [5] | Potency [10] | outcome [9] | Potency [6] | Potency [7] | Potency [8]

CCOC(=O)C(C)O (stereo unspecified)
inactive: outcome [1] | Potency [2] | outcome [3] | outcome [5] | Potency [10] | outcome [9] | Potency [6] | Potency [7] | Potency [8]

N[C@@H](Cc1cc(I)c(O)c(I)c1)C(=O)O
inactive: outcome [1] | Potency [2] | outcome [3] | outcome [5] | Potency [10] | outcome [9] | Potency [7] | Potency [8]

O=C1CC[C@@H](C(=O)O)N1
inactive: outcome [1] | Potency [2] | outcome [3] | outcome [5] | outcome [9] | Potency [6] | Potency [7]

COc1cc(NCc2ccc3nc(N)nc(N)c3c2C)cc(OC)c1OC
inactive: outcome [1] | Potency [2] | outcome [3] | outcome [4] | outcome [5] | Potency [6] | Potency [7]

CC(C)(C(=O)c1cccnc1)c1cccnc1
inactive: fluorescence, % of fluorescein [1] 0.0635% [at 18.6 µM] | fluorescence, % of fluorescent control [2] -0.108% [at 18.6 µM] | activity change [3] 0.0185% [at 18.6 µM] | fluorescence, % of Rose Bengal [5] 0.0034% [at 18.6 µM] | fluorescence, % of fluorescent control [10] -0.0441% [at 18.6 µM] | fluorescence, % of fluorescein control [9] 0.0796% [at 18.6 µM] | fluorescence, % of fluorescent control [6] -0.0372% [at 18.6 µM] | Potency [7] | Potency [8]

O=C(O)CN1C(=O)c2cccc3cccc(c23)C1=O
inactive: outcome [1] | Potency [2] | outcome [3] | outcome [5] | Potency [10] | outcome [9] | Potency [6]

O=C(O)c1ccc(O)cc1O
inactive: outcome [1] | outcome [3] | outcome [4] | outcome [5] | Potency [10] | outcome [9] | Potency [6] | Potency [7]

CC(C)(C)C1(CCc2ccc(Cl)cc2)CO1 (stereo unspecified)
inactive: outcome [1] | outcome [3] | outcome [4] | outcome [5] | Potency [10] | outcome [9] | Potency [6]

CCNc1nc(N)nc(Cl)n1
inactive: outcome [1] | outcome [3] | outcome [5] | Potency [10] | outcome [9] | Potency [6]

O=C1[C@@H]2[C@H]3CC[C@H](C3)[C@@H]2C(=O)N1CCCCN1CCN(c2ncccn2)CC1
inactive: outcome [1] | outcome [3] | outcome [4] | outcome [5] | Potency [10] | outcome [9] | Potency [6] | Potency [7] | Potency [8]

O=C(O)c1cccc(C[C@@H]2COc3ccc(OCc4nc5cc(F)ccc5s4)cc3[C@@H]2O)c1
inactive: Potency [2] | outcome [3] | outcome [4] | outcome [5] | Potency [10] | outcome [9] | Potency [6] | Potency [7]

O=C(O)c1cccc(Oc2ccccc2)c1
inactive: outcome [1] | outcome [3] | outcome [5] | Potency [10] | Potency [6] | Potency [7] | Potency [8]

COc1ccc(CCN(C)CCCN2CCc3cc(OC)c(OC)cc3CC2=O)cc1OC
inactive: outcome [1] | outcome [3] | outcome [5] | outcome [9] | Potency [6]

CCCCCCCC(=O)Oc1c(Br)cc(C#N)cc1Br
inactive: outcome [1] | outcome [3] | outcome [4] | outcome [5] | Potency [10] | outcome [9] | Potency [7]

CCSC(=O)N(CC)CC
inactive: outcome [1] | outcome [3] | outcome [4] | outcome [5] | Potency [10] | outcome [9] | Potency [6] | Potency [7] | Potency [8]

CC(=O)OC(C)C[N+](C)(C)C (stereo unspecified)
inactive: fluorescence, % of fluorescein [1] -0.0571% [at 18.6 µM] | activity change [3] -0.0135% [at 18.6 µM] | fluorescence, % of Rose Bengal [5] -0.229% [at 18.6 µM] | fluorescence, % of fluorescein control [9] -0.0048% [at 18.6 µM] | fluorescence, % of fluorescent control [6] -0.0338% [at 18.6 µM] | Potency [7] | Potency [8]
